Test systems include SK-MEL-2 melanoma; EKVX NSCLC; SN12C renal; UO-31 renal; TK-10 renal; ACHN renal; CAKI-1 renal; A498 renal; CCRF-CEM leukemia; MOLT-4 leukemia; SR leukemia; RPMI-8226 leukemia; OVCAR-8 ovarian; OVCAR-5 ovarian; OVCAR-4 ovarian; SK-OV-3 ovarian; IGROV1 ovarian; OVCAR-3 ovarian; HS 578T breast; NCI/ADR-RES ovarian.
Holding throughout (assay): NCI-60 one-dose screen, 48 h (100 = growth as untreated, 0 = no growth, -100 = all killed)
Settings in all cases: 10 µM unless noted

This is part of a sample that, as a whole, favours compounds with a hit. Of some 83,000 tested, about 20% had one in any assay.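 Plates (96-well) were seeded with cells, treated with compound at one concentration, and incubated for 48 hours before percent growth was determined.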 A number with no mark means an inactive call. Calls of active or inactive are those of the source. How the source made its calls: active means growth percent below 10; inactive means the rest.

Turning to `C/C(=N\Nc1ccc([N+](=O)[O-])cc1[N+](=O)[O-])c1ccc(Br)cc1`, the growth in the assay on SK-MEL-2 melanoma is 97.4%; in the assay on EKVX NSCLC, 96.4%; in the assay with SN12C renal, 96.2%; in the assay with UO-31 renal, 85%; with TK-10 renal, 105%; in the assay with ACHN renal, 105%. Moreover, the growth in the assay with CAKI-1 renal is 98.1%; in the assay on A498 renal, 102%; with CCRF-CEM leukemia it was 96.5%; with MOLT-4 leukemia it was 104%; in the assay on SR leukemia it was 84.4%; in the assay with RPMI-8226 leukemia it was 93.1%. For the same compound, the growth in the assay on OVCAR-8 ovarian is 96.8%; with OVCAR-5 ovarian, 123%; in the assay on OVCAR-4 ovarian, 105%; in the assay with SK-OV-3 ovarian it was 108%; in the assay on IGROV1 ovarian it was 110%; in the assay on OVCAR-3 ovarian, 99.7%. For the same compound, the growth with HS 578T breast is 104%; with NCI/ADR-RES ovarian, 106%.

With `Cc1ccc2nc(-c3ccc(N=Cc4ccccc4O)cc3)sc2c1`, the growth was 101% in the assay with SK-MEL-2 melanoma; 90.3% in the assay with EKVX NSCLC; 90.4% with SN12C renal; 60% in the assay on UO-31 renal; 139% with TK-10 renal; 90.6% with ACHN renal. For the same compound, the growth in the assay with CAKI-1 renal is 67.7%; in the assay with A498 renal it was 64.5%; in the assay on CCRF-CEM leukemia it was 77.4%; with MOLT-4 leukemia, 82.3%; in the assay with SR leukemia, 88.8%; in the assay with RPMI-8226 leukemia it was 70.8%. The growth with OVCAR-8 ovarian was 87.5%; with OVCAR-5 ovarian, 92.2%; in the assay with OVCAR-4 ovarian, 78.6%; in the assay with SK-OV-3 ovarian, 115%; with IGROV1 ovarian, 64%; with OVCAR-3 ovarian it was 84.8%. Also, the growth was 102% in the assay on HS 578T breast and 77.7% with NCI/ADR-RES ovarian.

Consider `CC(=O)N(CCCCCCN(C(C)=O)C(C)=O)C(C)=O`, for which the growth is 117% [100 µM] with SK-MEL-2 melanoma; 106% [100 µM] in the assay with EKVX NSCLC; 103% [100 µM] in the assay on SN12C renal; 98.1% [100 µM] with UO-31 renal; 116% [100 µM] in the assay on TK-10 renal; 104% [100 µM] with ACHN renal. Moreover, the growth was 98.7% [100 µM] in the assay with CAKI-1 renal; 108% [100 µM] with A498 renal; 103% [100 µM] with CCRF-CEM leukemia; 113% [100 µM] with MOLT-4 leukemia; 99.6% [100 µM] in the assay with SR leukemia; 107% [100 µM] in the assay on RPMI-8226 leukemia. In addition, the growth with OVCAR-8 ovarian is 107% [100 µM]; with OVCAR-5 ovarian, 110% [100 µM]; with OVCAR-4 ovarian it was 101% [100 µM]; in the assay on SK-OV-3 ovarian, 114% [100 µM]; in the assay on IGROV1 ovarian it was 108% [100 µM]; in the assay with OVCAR-3 ovarian, 113% [100 µM]. Besides, the growth with HS 578T breast and with NCI/ADR-RES ovarian was 105% [100 µM] each time.

Consider `CCNc1ncnc2[nH]ncc12`, for which the growth in the assay with SK-MEL-2 melanoma is 101%; with EKVX NSCLC, 88.6%; in the assay on SN12C renal, 96.9%; in the assay with UO-31 renal, 99.7%; with TK-10 renal, 102%; in the assay with ACHN renal, 98.2%. For the same compound, the growth in the assay with CAKI-1 renal is 93%; in the assay on A498 renal, 96.9%; with CCRF-CEM leukemia, 30.1%; in the assay on MOLT-4 leukemia it was 134%; with SR leukemia, 143%; in the assay with RPMI-8226 leukemia, 73.9%. For the same compound, the growth is 72.3% in the assay with OVCAR-8 ovarian; 104% with OVCAR-5 ovarian; 108% in the assay on OVCAR-4 ovarian; 109% with SK-OV-3 ovarian; 124% in the assay with IGROV1 ovarian; 112% in the assay on OVCAR-3 ovarian. Besides, the growth in the assay on HS 578T breast was 109%; in the assay on NCI/ADR-RES ovarian, 105%.

In the case of `O=c1nc(Nc2cccc(Cl)c2)oc2cc(Cl)oc(=O)c12`, the growth in the assay on SK-MEL-2 melanoma was -14.9% (active); in the assay on EKVX NSCLC it was 116%; with SN12C renal, 86.1%; with UO-31 renal, 47.9%; in the assay with TK-10 renal, 98.1%; with ACHN renal it was 81.3%. In addition, the growth with CAKI-1 renal is 79.6%; in the assay with A498 renal, 103%; with CCRF-CEM leukemia, 56.7%; with MOLT-4 leukemia it was 21.5%; in the assay with SR leukemia it was 2.45% (active); in the assay on RPMI-8226 leukemia it was 26.8%. For the same compound, the growth was 62.9% with OVCAR-8 ovarian; 88% in the assay on OVCAR-5 ovarian; 89.9% with OVCAR-4 ovarian; 98.4% in the assay on SK-OV-3 ovarian; 12.4% in the assay with IGROV1 ovarian; 51.6% with OVCAR-3 ovarian. The growth was 62.3% in the assay with HS 578T breast and 89% in the assay on NCI/ADR-RES ovarian.

For the compound `O=C(O)C1CSC(c2ccccc2)N1` (stereo not given), the growth in the assay with SK-MEL-2 melanoma is 89.2%; in the assay on EKVX NSCLC, 99.1%; with SN12C renal, 93.2%; with UO-31 renal it was 91.6%; with TK-10 renal it was 95.6%; with ACHN renal, 94.4%. Besides, the growth in the assay on CAKI-1 renal is 105%; with A498 renal, 81%; in the assay with CCRF-CEM leukemia it was 121%; in the assay on MOLT-4 leukemia, 115%; with SR leukemia, 115%; with RPMI-8226 leukemia, 107%. Also, the growth in the assay on OVCAR-8 ovarian is 106%; with OVCAR-5 ovarian, 98.2%; in the assay on OVCAR-4 ovarian, 111%; in the assay on SK-OV-3 ovarian, 99.5%; in the assay with IGROV1 ovarian, 105%; in the assay on OVCAR-3 ovarian, 104%. The growth with HS 578T breast is 88.4%; in the assay on NCI/ADR-RES ovarian it was 99.2%.

As for `CC1CN(CCO)CC(C)O1` (stereo not given), the growth is 133% with SK-MEL-2 melanoma; 102% in the assay on EKVX NSCLC; 93.8% in the assay with SN12C renal; 90.7% in the assay on UO-31 renal; 106% in the assay on TK-10 renal; 107% in the assay with ACHN renal. In addition, the growth with CAKI-1 renal is 93.5%; in the assay on A498 renal, 114%; in the assay with CCRF-CEM leukemia, 100%; with MOLT-4 leukemia, 105%; in the assay with SR leukemia, 103%; in the assay with RPMI-8226 leukemia, 111%. In addition, the growth in the assay on OVCAR-8 ovarian was 107%; in the assay with OVCAR-5 ovarian, 93.1%; in the assay on OVCAR-4 ovarian, 99.7%; in the assay on SK-OV-3 ovarian, 96.9%; in the assay on IGROV1 ovarian, 103%; in the assay with OVCAR-3 ovarian it was 106%. In addition, the growth with HS 578T breast was 74.4%; with NCI/ADR-RES ovarian it was 106%.

For `CCOC(=O)/C(O)=C(\C=N\C(=S)Nc1ccc(Cl)c(Cl)c1)C(=O)OCC`, the growth was 116% in the assay on SK-MEL-2 melanoma; 82.8% in the assay with EKVX NSCLC; 93.4% with SN12C renal; 70.9% in the assay on UO-31 renal; 117% with TK-10 renal; 96.3% with ACHN renal. The growth is 89.2% in the assay with CAKI-1 renal; 101% with A498 renal; 97.7% with CCRF-CEM leukemia; 76.5% in the assay on MOLT-4 leukemia; 85.7% with SR leukemia; 80.1% in the assay with RPMI-8226 leukemia. Also, the growth in the assay on OVCAR-8 ovarian was 92.5%; in the assay with OVCAR-5 ovarian it was 91.8%; in the assay on OVCAR-4 ovarian, 60.2%; in the assay with SK-OV-3 ovarian, 81.6%; with IGROV1 ovarian it was 101%; in the assay on OVCAR-3 ovarian it was 100%. Further, the growth was 95.6% in the assay on HS 578T breast and 90.8% in the assay on NCI/ADR-RES ovarian.

The values above are taken from PubChem BioAssay (NCI).
